High-throughput results from PubChem.
Integrin act MD = qHTS for Activators of Integrin-Mediated Alleviation for Muscular Dystrophy. alpha7betagal myoblasts, beta-gal FDG fluorescence, 48 h. Potency, µM (titrated, usually from 38.3 µM), inactives show top-dose activation, most hits filed as activators. hit rate 0.064% among 350,000. AID 624291, 2012;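 also: potency is read from the fitted curve at half-maximal effect; 100% = response of the positive control SU9516; nearly all actives have a fitted effect of over 60% in size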
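Alpha7betagal+/- myoblasts (passage 13) were plated 16-24 hr, then exposed to compounds (1:260 dilution of DMSO stock) for 48 hours at 37C. After MPER lysis, β-galactosidase reporter activity was read as FDG fluorescence (ex 480/em 540) after 30 minutes.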
Menin MLL FP TR = qHTS Assay for Inhibitors Targeting the Menin-MLL Interaction in MLL Related Leukemias: Competition With Texas Red Labeled MLL-derived Mutant Peptide | O00255 | Menin + Texas Red MLL mutant peptide, fluorescence polarization | Potency, µM (series often up to 61.6 µM), without a hit: at the highest dose FP activity change, negative = inhibition, usual class: inhibitors | hit rate 0.23% among 270,000 | AID 1768, 2009; active = well fitted inhibition curve with a large enough effect in the polarisation, with a control signal flat, not every such curve was filed as active; inconclusive = small, poorly fitted or top-dose-only effect, or effect the other way, or a change in a side signal; inactive = no such curve, though single readings can be large or run the other way; the % refers to the polarisation; also: potency is read from the fitted curve at half-maximal effect; % of control where 0% means no effect
Target sequence (O00255 whole entry, looked up): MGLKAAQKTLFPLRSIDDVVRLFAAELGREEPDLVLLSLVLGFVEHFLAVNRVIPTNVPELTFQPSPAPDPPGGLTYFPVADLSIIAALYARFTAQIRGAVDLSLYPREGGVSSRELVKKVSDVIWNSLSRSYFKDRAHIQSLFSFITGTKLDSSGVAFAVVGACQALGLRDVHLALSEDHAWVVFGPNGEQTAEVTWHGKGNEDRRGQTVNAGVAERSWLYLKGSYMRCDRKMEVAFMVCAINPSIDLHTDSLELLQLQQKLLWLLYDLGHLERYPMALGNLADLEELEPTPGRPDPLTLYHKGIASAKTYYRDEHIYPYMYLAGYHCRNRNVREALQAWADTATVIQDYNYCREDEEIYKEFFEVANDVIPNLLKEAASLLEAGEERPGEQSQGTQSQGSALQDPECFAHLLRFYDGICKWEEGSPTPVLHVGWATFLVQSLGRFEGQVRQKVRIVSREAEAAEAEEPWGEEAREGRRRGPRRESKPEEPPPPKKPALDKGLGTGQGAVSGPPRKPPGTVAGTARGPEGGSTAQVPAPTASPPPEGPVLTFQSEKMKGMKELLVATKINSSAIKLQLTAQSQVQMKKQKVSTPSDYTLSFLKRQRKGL
GLA inh pH 4.5 = qHTS Assay for Inhibitors of Human alpha-Galactosidase at pH 4.5. purified enzyme, 4-MU-alpha-Gal fluorescence, pH 4.5. activity change, negative = inhibition, % at 105 µM. 230,000 tested, under 10 active. AID 1467, 2008;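 also: 0% = full activity with enzyme and -100% = basal without enzyme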
MLL CXXC-DNA inh = qHTS Fluorescence Polarization Assay for Inhibitors of MLL CXXC domain - DNA interaction; hit rate 0.037% among 290,000; MLL-CXXC / FITC-HOXA9 DNA fluorescence polarization; Potency, µM (series often up to 115 µM), without a hit: top-dose activity change, negative = inhibition, most hits filed as inhibitors; active = well fitted inhibition curve with a large enough effect in the polarisation, with a control signal flat, not every such curve was filed as active; inconclusive = small, poorly fitted or top-dose-only effect, or effect the other way, or a change in a side signal; inactive = no such curve, though single readings can be large or run the other way; the % refers to the polarisation; also: potency is read from the fitted curve at half-maximal effect
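Fluorescence polarization: 7 uM MLL-CXXC (stock) preincubated 5 min with compounds, then 50 nM fluorescein-HOX-A9 DNA (stock) added; 30 min ambient. Buffer 50 mM Tris-HCl pH 7.5, 50 mM NaCl, 1 mM DTT, 0.05% BSA.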
Menin MLL FP FL = qHTS Assay for Inhibitors Targeting the Menin-MLL Interaction in MLL Related Leukemias: Competition With Fluorescein Labeled MLL-derived Peptide. Fluorescence polarization, fluorescein-MLL peptide displacement from menin. FP activity change, % at 61.4 µM. 290,000 tested, under 10 active; active = well fitted curve in the direction sought with a large enough effect in the polarisation, not every such curve was filed as active; inconclusive = small, poorly fitted or top-dose-only effect, or effect the other way, or a change in a side signal; inactive = no such curve, though single readings can be large or run the other way; the % refers to the polarisation; also: % of control where 0% means no effect
aGal spleen mod = qHTS Assay for Inhibitors and Activators of Human alpha-Galactosidase From Spleen Homogenate. hit rate 0.008% among 240,000. human spleen homogenate, 4MU-alpha-Gal fluorescence, 40 min. Alpha-galactosidase A (Homo sapiens), P06280. Potency, µM (titrated, usually from 80 µM), for the others: at the top dose activity change, negative = inhibition, most hits filed as inhibitors;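 also: potency is read from the fitted curve at half-maximal effect; 0% = enzyme with vehicle and -100% = no enzyme basal signal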
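Fluorogenic readout (Ex 365/Em 440 nm) of 4-methylumbelliferone released from 1 mM 4-MU-alpha-galactoside by spleen homogenate, 40 min at 37C, pH 5.0. Data normalized to no-enzyme and enzyme controls; Hill-equation AC50 from compound titrations.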
Starred values were filed as active, the others as inactive; ? = inconclusive; nt = not tested or not shown; ! = not confirmed by another sample; [ ] = another dose, or the depositor's remark. The entries come from a sample that favours hits as a whole. Unless noted, calls follow the shape of the dose curve; as a rule, active = well fitted curve in the direction sought with a large enough effect; inconclusive = small, poorly fitted or top-dose-only effect, or another doubt; inactive = no such curve, though single readings can be large; an effect the other way counts as inactive or inconclusive.

SMILES	Integrin act MD	Menin MLL FP TR	GLA inh pH 4.5	MLL CXXC-DNA inh	Menin MLL FP FL	aGal spleen mod
N#Cc1sc2nc(-c3cccs3)cc(-c3ccccc3)c2c1N	0%	13µM*	-6	17%	?	3%
Cc1nc2nc(-c3ccc(Cl)cc3)cn2nc1C	18%	nt	-1	-2%	-2	9%
COc1cc(NCc2ccc3nc(N)nc(N)c3c2C)cc(OC)c1OC	nt	25µM*!	-5	12%	0	11%
CN1CCc2c(sc3c2C(=O)NC(c2cccs2)N3)C1 (stereo unspecified)	-34%	28µM*	13	20%	?	?
Cc1ccccc1C(=O)c1cccn1CC(=O)NCCCc1ccccc1	12%	1%	nt	10%	0	nt
COC(=O)c1ccc(NC(=O)COc2ccc(C3C(C#N)=C(N)Oc4c3ccc3ccccc43)cc2OC)cc1 (stereo unspecified)	-10%	?	1	33%	-1	-3%
O.O.[Mn].[Mn].[Mn].[OH-].[OH-]	nt	-2%	nt	nt	1	5%
COC(=O)C1=NNC2(C)C(=O)N(c3ccc(C)cc3)C(=O)C12 (stereo unspecified)	10µM*	nt	-6	2%	0	-1%
Cc1ccc(S(=O)(=O)n2c3ccccc3c3nnc(C(=O)c4ccccc4)nc32)cc1	nt	14%[11.7 µM]	nt	nt	2[11.7 µM]	-3%[17.5 µM]
OC[C@H]1O[C@@](CO)(O[C@H]2O[C@H](CO)[C@@H](O)[C@H](O)[C@H]2O)[C@@H](O)[C@@H]1O	nt	0%	nt	2%	1	nt
c1ncc(-c2ccoc2)c(NC2CC2)n1	nt	0%	nt	nt	?	-4%
CCNC(=O)CSc1nc(-c2ccc(F)cc2)cs1	5µM*	-4%	-2	8%	1	13%
COc1ccc(C(=O)O/N=C(\N)c2ccccc2)cc1OC	?	-3%	nt	6%	5	nt
CCn1cnc2scc(-c3ccccc3)c2c1=O	-13%	-16%	-12	14%	-1	3%
COc1ccc(C2/C=C\CN(C(=O)c3ccccc3)C(Cc3ccccc3)C(=O)N2Cc2ccc(F)cc2)cc1 (stereo unspecified)	nt	7%	nt	nt	10	3%
O=C(NC1CCCC1)c1ccc(CS(=O)(=O)Cc2ccccc2F)o1	4.5µM*	nt	nt	?	nt	nt
O=C(NC1CCCCC1)N1CCN(C2CCCCC2)CC1	24%	-6%	3	5%	0	9%
O=C(Cn1cccc1C(=O)c1ccccc1)NCCCc1ccccc1	4µM*	-5%	nt	7%	0	nt
O=C(NC(=S)NCCC1=CCCCC1)c1ccc(Br)o1	7.1µM*	17%	-9	-2%	-1	-16%
Cn1cc(/C=N/n2cnc3scc(-c4ccc(Cl)cc4)c3c2=O)c2ccccc21	-16%	11µM*	4	6%	0	4%
COc1cc2c(cc1OC)C(NC(=O)C(F)(F)F)C/C2=N\O (stereo unspecified)	11µM*	-9%	6	3%	2	3%
Cc1c2c(c(O)c3c(O)cccc13)C(=O)O[C@H]2C1C(N(C)C)C(O)=C(C(N)=O)C(=O)[C@H]1O (stereo partly specified)	nt	?	nt	nt	0	-9%
CCCCOc1ccc(-c2nnn(CC(=O)c3c[nH]c4ccccc34)n2)cc1	-3%	8.9µM*	4	30%	11	7%
Cc1ccc(NP(=O)(Nc2ccc(C)cc2)Nc2ccc(C)cc2)cc1	3.2µM*	?	-7	7%	4	4%
CCCCNc1c(C(=O)OCC)c(C)nc2c1cnn2CC	nt	40µM*!	-10	7%	9	1%
SMILES	Integrin act MD	Menin MLL FP TR	GLA inh pH 4.5	MLL CXXC-DNA inh	Menin MLL FP FL	aGal spleen mod
COc1ccc2nc(SCC(=O)Nc3ccc(S(=O)(=O)N4CCCC4)cc3)c(C#N)cc2c1	-44%	16µM*	0	28%	13	4%
COc1cc(/C=C2\C(=O)N(c3cccc(C(=O)O)c3)N=C2C)ccc1OCc1ccccc1	16%	nt	nt	nt	nt	nt
O=C(O)c1cccc(N2C(=O)c3cc([N+](=O)[O-])cc4cc([N+](=O)[O-])cc(c34)C2=O)c1	16%	?	nt	32µM*	11	nt
O=C(Cn1c(=O)oc2ccccc21)Nc1ccc(Cl)cc1Cl	31%	32µM*	nt	44%	-1	nt
COCCNC(=O)/C(C#N)=C/c1c(N2CCN(C)CC2)nc2c(C)cccn2c1=O	7%	15%	nt	-6%	-1	nt
Cc1ccc(C=C2C(=O)c3ccccc3C2=O)o1	5%	24%	-11	0%	8	-15%
O=C(O)c1cc(N=Nc2ccc(-c3ccc(N=Nc4ccc(O)c(C(=O)O)c4)cc3)cc2)ccc1O	nt	?	nt	nt	?	-13%
COc1ccccc1-c1cc(C(=O)Nc2ccc(F)cc2F)no1	12%	11µM*	2	-10%	5	-5%
CCN(CC)C1=CC2=CC(=C(C#N)C#N)CCC2CC1 (stereo unspecified)	-234%	?	7	?	?	-2%
CCN1C(=O)[C@H]2[C@H]3[C@H](O)[C@H](O)C/C(=N/NC(=O)OCc4ccccc4)[C@H]3CC[C@@H]2C1=O	nt	0%[11.7 µM]	nt	nt	-2[11.7 µM]	-11%[17.5 µM]
CCCNC(=O)Cn1c(=O)/c(=C/c2ccc(-c3cccc([N+](=O)[O-])c3)o2)s/c1=C\C(=O)C(C)(C)C	3%	nt	nt	nt	nt	nt
O=c1[nH]c2ccccc2c2nc3ccccn3c12	-16%	?	4	-17%	-3	4%
CS(=O)(=O)n1nc(-c2ccc(Cl)cc2)nc1N	-11%	4%	-1	-14%	0	-1%
COc1cc(C(C(=O)NC2CCCCC2)N(C(=O)c2snc(C(N)=O)c2N)c2ccc(C)cc2)ccc1O (stereo unspecified)	7.9µM*	21%	nt	4%	-2	nt
COc1cc(CNc2ccc(N3CCCC3)cc2)cc(Cl)c1OC	-8%	28µM*	13	38%	-1	-2%
CCN(CC)c1ccc(N=Cc2ccccc2[N+](=O)[O-])cc1	-50%	18µM*	-2	7%	1	0%
O=S(=O)(Nc1cccc2cccnc12)c1ccc(Br)cc1	nt	?	nt	nt	0	3%
